ATXN viability: reduces viability in counter-screen for ATXN expression inhibitors; S2 cells (HEK-293 line with an ATXN2-luciferase reporter) viability, CellTiter-Fluor protease fluorescence, 24 h; Potency, µM (series often up to 56.7 µM), usual class: cytotoxic; 400,000 tested, 0.49% active; AID 651635; further: nearly all actives have a fitted effect of over 40% in size
VP16 counter: inhibits Gal4-VP16 luciferase reporter, ROR gamma counter-screen; Drosophila S2 Gal4-VP16 UAS-luciferase, luminescence, 20 h; Potency, µM (doses to about 53.6 µM), actives largely listed as inhibitors; 310,000 tested, 3.5% active; AID 2546;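 further: Gal4-VP16 expression switched on by copper sulfate through the metallothionein promoter; nearly all actives have a fitted effect of over 50% in size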
RORg inh: blocks mouse ROR gamma transcriptional activity; P51450; Drosophila S2 Gal4-RORgamma UAS-luciferase reporter, 20 h; 310,000 tested, 5.4% active; Potency, µM (series often up to 53.6 µM), usual class: inhibitors; further: nearly all actives have a fitted effect of over 60% in size
Target sequence (P51450 whole entry, looked up, the tested form may be a part): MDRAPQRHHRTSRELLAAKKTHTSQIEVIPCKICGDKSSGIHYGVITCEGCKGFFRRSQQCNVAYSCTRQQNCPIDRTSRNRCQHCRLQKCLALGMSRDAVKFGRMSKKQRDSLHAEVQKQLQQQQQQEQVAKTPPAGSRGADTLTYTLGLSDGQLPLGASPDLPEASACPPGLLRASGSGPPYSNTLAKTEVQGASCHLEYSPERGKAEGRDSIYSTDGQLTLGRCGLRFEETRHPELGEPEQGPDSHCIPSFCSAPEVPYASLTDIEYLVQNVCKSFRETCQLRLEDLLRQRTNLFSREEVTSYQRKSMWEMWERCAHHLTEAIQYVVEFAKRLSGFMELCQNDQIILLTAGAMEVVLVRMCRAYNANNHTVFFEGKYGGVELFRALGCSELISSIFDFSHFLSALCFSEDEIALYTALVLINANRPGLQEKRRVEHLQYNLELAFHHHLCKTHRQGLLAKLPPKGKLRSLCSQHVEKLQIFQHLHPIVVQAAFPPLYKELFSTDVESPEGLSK
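Schneider cells (Drosophila), stable Gal4 DBD–ROR gamma + UAS-luc; 1 hr cmpd preincubation; Cu2+ induction 700 uM final; 20 hr ambient; luminescence.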
TGFb inhibitor: blocks TGF-b signaling; HepG2 CAGA-GFP TGF-b/SMAD3 reporter, GFP fluorescence, 18 h; TGF-beta stimulated, 500 pg/mL final; Potency, µM (top dose mostly 46.1 µM), hits mostly inhibitors; 410,000 tested, 1.2% active; further: nearly all actives have a fitted effect of over 65% in size
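First, reporter cells (HEPG2 CAGA-GFP) rested 2 h at 37 degrees C. Next, compounds were pinned in and TGF-beta added to 500 pg/mL final. After 18 h, GFP was imaged per cell and summed per well.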
ATXN2 expr inh: inhibitors of ATXN2 expression; Potency, µM (series often up to 57 µM), most hits filed as inhibitors; 360,000 tested, 0.72% active; HEK-293 ATXN2-luciferase reporter, luminescence, 24 h; further: nearly all actives have a fitted effect of over 55% in size
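qHTS (up to 57 uM final) was run with 24 h compound exposure of reporter cells at 37 °C. Each well was multiplexed: SteadyGlo luminescence measured ATXN2-luciferase expression after a fluorogenic Gly-Phe-AFC viability readout (25 uM final).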
HepG2 viability: HepG2 cytotoxicity, counter-screen for TGF-b inhibitors | HepG2 CAGA-GFP viability, ATP luminescence, 18 h | Potency, µM (highest dose often 46.1 µM), hits mostly cytotoxic | 410,000 tested, 0.76% active | AID 588856
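CellTiter-Glo luminescence gave cytotoxicity after 18 hours at 37 degrees C. The cells were HepG2 CAGA-GFP in 1% FBS DMEM, stimulated with 500 pg/mL TGF-beta after compound addition. %Activity was normalised to no-cell wells (complete cell-killing) and DMSO (no toxicity), and curves were fitted and classified.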
Each line names hits and unclear results; the compound was inactive in the other large screens. Compounds with a hit are over-represented: about 6.1% of the library has one in this group of screens. The call rests on the fitted dose curve; in most records, active means well fitted curve in the direction sought with a large enough effect; inconclusive means small, poorly fitted or top-dose-only effect, or another doubt; inactive means no such curve, though single readings can be large; an effect the other way counts as inactive or inconclusive.

O=C(Nc1nnc(C(F)(F)F)s1)C1COc2ccccc2O1 (centres undefined)	TGFb inhibitor inconclusive
S=C(Nc1ccccc1)Nc1ccc(OCc2ccc(Cl)cc2Cl)cc1	VP16 counter 7.1µM, RORg inh 1.4µM, ATXN2 expr inh 1µM
CCC1(C2CCN(Cc3c(C)[nH]c4ccccc34)CC2)NC(=O)N(Cc2ccc3c(c2)OCO3)C1=O (centres undefined)	none (no result: VP16 counter, RORg inh, TGFb inhibitor, ATXN2 expr inh, HepG2 viability)
COC(=O)CC1C(=O)NCCN1C(=O)CSc1nc2ccccc2c(=O)n1CC(C)C (centres undefined)	VP16 counter inconclusive, RORg inh 11.2µM (no result: ATXN viability)
CN(C)c1ccc(CNC(=O)c2sc3ncccc3c2-n2cccc2)cc1	TGFb inhibitor inconclusive (no result: VP16 counter, RORg inh)
CC1(C)S[C@@H]2[C@H](NC(=O)COc3ccccc3)C(=O)N2[C@@H]1C(=O)OCc1cccc2cccnc12	TGFb inhibitor inconclusive (no result: ATXN viability, VP16 counter, RORg inh, ATXN2 expr inh)
C[N+]1(CCCOC(=O)C2(c3ccccc3)CCCC2)CCOCC1	TGFb inhibitor inconclusive, HepG2 viability 11µM
O=C(N/N=C/c1ccc([N+](=O)[O-])s1)C(O)c1ccccc1 (centres undefined)	ATXN viability inconclusive, VP16 counter inconclusive, TGFb inhibitor 7.94µM, ATXN2 expr inh inconclusive, HepG2 viability 7.94µM
Cc1cc(C)c(NC(=S)NCCCSC2CCCCC2)c(C)c1	VP16 counter inconclusive, RORg inh 2µM, TGFb inhibitor inconclusive
NNC(=S)Nc1c(F)cc(F)cc1Br	VP16 counter inconclusive, RORg inh 4µM
Cc1sc(N/N=C/c2cccnc2)nc1-c1ccccc1	none
O=C(NNc1nc2c(F)cc(F)cc2s1)C1COc2ccccc2O1 (centres undefined)	RORg inh 13µM
CC(C)=C1C2CCC1C1C(=O)N(c3nc(-c4ccc(F)cc4)c(C)s3)C(=O)C21 (centres undefined)	VP16 counter 20µM
CSc1ccc(CCNC(=O)c2cc3cc(S(=O)(=O)N4CCCCC4)ccc3n2C)cc1	TGFb inhibitor inconclusive (no result: ATXN viability, VP16 counter, RORg inh, ATXN2 expr inh)
CCOc1ccc2nc(C)cc(Nc3ccc4c(c3)OCCO4)c2c1	ATXN viability inconclusive, VP16 counter inconclusive, TGFb inhibitor 22µM, ATXN2 expr inh inconclusive
Cc1noc(/C=C/c2cccnc2)c1[N+](=O)[O-]	ATXN viability inconclusive, VP16 counter 15.8µM, RORg inh 10µM, TGFb inhibitor inconclusive, ATXN2 expr inh inconclusive
O=C(N/N=C/c1sc2ccccc2c1O)c1ccccc1	VP16 counter 1.58µM, RORg inh 1.78µM, ATXN2 expr inh inconclusive
CCC(=O)NC(c1ccc(OC)c(OC)c1)c1cc(Cl)c2cccnc2c1O (centres undefined)	TGFb inhibitor inconclusive, ATXN2 expr inh inconclusive (no result: ATXN viability)
Cc1cc(NC(=O)c2ccccc2)n(-c2nc3ccccc3[nH]2)n1	ATXN viability inconclusive, VP16 counter 2.8µM, RORg inh 1µM
COc1ccc(/C=N\NC(=O)c2ccc([N+](=O)[O-])cc2)cc1COc1c(F)c(F)cc(F)c1F	VP16 counter 4.47µM, RORg inh 3.55µM, TGFb inhibitor 0.355µM
N#Cc1ccccc1Cn1c(=O)n(Cc2ccc(C(=O)NC3CCN(Cc4ccccc4)CC3)cc2)c(=O)c2ccccc21	none (no result: VP16 counter, RORg inh)
CCCCn1nc(C(=O)Nc2nc3c(s2)CCCC3)c2ccccc2c1=O	VP16 counter inconclusive, RORg inh 11.2µM (no result: ATXN2 expr inh)
CCCn1c(=O)c(C(=O)NCc2ccc3c(c2)OCO3)c(O)c2ccccc21	VP16 counter inconclusive, RORg inh 13µM (no result: ATXN2 expr inh)
COCC(=O)NCc1ccc2c(c1)cc(C)n2C	none
O=C(NN=C1CCCCCC1)c1cccs1	none
O=C(/C=C/c1ccco1)NC(=S)Nc1cccc(-c2nc3ccccc3s2)c1	none (no result: VP16 counter, RORg inh)
CCOc1ccc2c(c1)[nH]c(=S)n2C	VP16 counter inconclusive, RORg inh 8.9µM
Cc1ccc(C)c(S(=O)(=O)/N=C2\C=C(NS(=O)(=O)c3ccccc3)C(=O)c3ccccc32)c1	TGFb inhibitor inconclusive
S=C(N/N=C/c1ccc(Cl)c(Cl)c1)Nc1ccccc1Cl	ATXN viability inconclusive, VP16 counter 0.79µM, RORg inh 0.32µM
Cc1ccccc1NC(=O)c1nnn(-c2ccc3c(c2)OCCO3)c1N	VP16 counter inconclusive, RORg inh 0.63µM
COc1ccccc1C1CN(CCNC(=O)[C@@H]2CSC(=O)N2)Cc2ccccc2O1 (some centres undefined)	none (no result: VP16 counter, RORg inh, TGFb inhibitor, ATXN2 expr inh, HepG2 viability)
CCCCC1S/C(=N/N=C/c2ccco2)NC1=O (centres undefined)	VP16 counter 2µM, RORg inh 0.447µM
CSc1cc(C)c(OCC(=O)Nc2ccc(NC(C)=O)cc2)c(C)c1	HepG2 viability 0.2µM (no result: ATXN2 expr inh)
O=C(NC(=S)Nc1ccc(N2CCOCC2)cc1)c1ccco1	RORg inh inconclusive
CCC[C@H](CN[C@@H](CNC)[C@H](C)O)NCCc1ccc(OC)cc1	none
COc1ccc(C(=O)NC(c2ccc(Cl)cc2)c2cc(Cl)c3cccnc3c2O)cc1 (centres undefined)	TGFb inhibitor inconclusive (no result: VP16 counter, RORg inh)
COc1ccc(Cn2c(C(=O)O)c(CNCCc3ccccc3Cl)c3ccc(C)cc32)cc1	ATXN viability 18µM, TGFb inhibitor inconclusive, ATXN2 expr inh inconclusive (no result: VP16 counter, RORg inh)
Cn1cc(/C=N/NC(N)=S)c2ccccc21	VP16 counter 22µM, RORg inh inconclusive, TGFb inhibitor inconclusive
CN(C)/[N+]([O-])=N/Oc1ccc([N+](=O)[O-])cn1	none (no result: ATXN viability, VP16 counter, RORg inh, ATXN2 expr inh)
COc1cccc(-c2cc(C(=O)Nc3c(C)nn(Cc4ccccc4Cl)c3C)no2)c1	ATXN viability inconclusive, TGFb inhibitor inconclusive (no result: VP16 counter, RORg inh)
O=C1CC(N2CCN(c3ccc(O)cc3)CC2)C(=O)N1c1ccc2c(c1)OCO2 (centres undefined)	none
CCC1(C2CCN(C(=O)c3csc(C(C)=O)c3)CC2)NC(=O)N(CCc2scnc2C)C1=O (centres undefined)	none (no result: VP16 counter, RORg inh, TGFb inhibitor, ATXN2 expr inh, HepG2 viability)
O=C(O)CNC(=O)CC1S/C(=N/N=C/c2ccccc2O)NC1=O (centres undefined)	none (no result: ATXN2 expr inh)
C=CCc1c(C)[nH]c2c(OC)cccc2c1=S	VP16 counter inconclusive, RORg inh 11.2µM
CC(C)c1ccc(C(=O)C[N+]2(C)CCOCC2)cc1	none (no result: ATXN viability, VP16 counter, RORg inh, ATXN2 expr inh)
CC(C)CNC(=S)N1CCN(c2nc(-c3ccc(Cl)cc3)cs2)CC1	ATXN viability inconclusive, VP16 counter inconclusive, RORg inh inconclusive, TGFb inhibitor inconclusive, ATXN2 expr inh 16µM
O=C(C[n+]1cccc2cc(Cl)ccc21)c1ccc(I)cc1	TGFb inhibitor inconclusive (no result: ATXN viability, VP16 counter, RORg inh, ATXN2 expr inh)
CC(C)c1c(C(=O)NCC2(N3CCOCC3)CCCC2)cnn1-c1nccc(-c2cccs2)n1	none (no result: VP16 counter, RORg inh, TGFb inhibitor, ATXN2 expr inh, HepG2 viability)
Cc1ccc2c(c1)C1CN(C)CCC1N2C(=S)NC(=O)c1ccc(Br)cc1 (centres undefined)	ATXN viability inconclusive, RORg inh 0.11µM, ATXN2 expr inh inconclusive
COc1cccc(/C=C/C(=O)c2ccc(C)c([N+](=O)[O-])c2)c1	TGFb inhibitor inconclusive
Cc1ccc(-n2c(-c3cn(C)nc3C)n[nH]c2=S)cc1	RORg inh 10µM (no result: ATXN viability, TGFb inhibitor, ATXN2 expr inh, HepG2 viability)
COc1ccc(-c2cc(NC=O)c3ncc(-c4ccc(OC)c(OC)c4)n3c2)c(OC)c1	ATXN viability inconclusive, TGFb inhibitor inconclusive (no result: VP16 counter, RORg inh)
CCOc1cc(S(=O)(=O)Nc2cc(C)cc(C)c2)ccc1Cl	ATXN viability inconclusive, VP16 counter inconclusive, TGFb inhibitor 22µM, ATXN2 expr inh inconclusive

Screening results from PubChem BioAssay.
